# Reference: the supplement of paper PMC6555819
# Tests used:
# Test in all cases: PBM binding z-score (relative to random genomic background probes); higher = stronger binding; sequences stand for … in GC…GCGATTGACAGCGTAGAATGAAGG
# [1] = tested on: PPARg:RXRa DBDmut IVT, anti-RXR (DBD mutation: RXRa K156A/R161A, NR concentration 270 nM, RXRa partner concentration 90 nM)
# Method in brief: (§1)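 Scanned fluorescence from custom Agilent 4×180K protein-binding microarrays was regression-normalized. Binding z-scores use random background probes as reference. Ligand-free nuclear receptor dimers were incubated on the arrays for 1 h and detected with antibodies against each partner (one per run).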
# [2] = tested on: PPARg:RXRa IVT, anti-PPARg (NR concentration 270 nM, RXRa partner concentration 90 nM)
# Method in brief: as §1
# [3] = tested on: PPARg DBDmut:RXRa IVT, anti-PPARg (DBD mutation: PPARg1 K132A/R137A, NR concentration 270 nM, RXRa partner concentration 90 nM)
# Method in brief: as §1
# [4] = tested on: PPARg DBDmut IVT, anti-PPARg (DBD mutation: PPARg1 K132A/R137A, NR concentration 270 nM)
# Method in brief: as §1
# [5] = tested on: PPARg homodimer (NR concentration 180 nM)
# Method in brief: as §1
# [6] = tested on: PXR:RXRa (NR concentration 270 nM, RXRa partner concentration 90 nM)
# Method in brief: as §1
# [7] = tested on: PXR homodimer (NR concentration 270 nM)
# Method in brief: as §1
# [8] = tested on: RARa:RXR (NR concentration 270 nM, RXRa partner concentration 90 nM)
# Method in brief: as §1
# [9] = tested on: RARa homodimer (NR concentration 270 nM)
# Method in brief: as §1
# [10] = tested on: RARb:RXRa (NR concentration 270 nM, RXRa partner concentration 90 nM)
# Method in brief: as §1
Sequence,PBM binding z-score [1],PBM binding z-score [2],PBM binding z-score [3],PBM binding z-score [4],PBM binding z-score [5],PBM binding z-score [6],PBM binding z-score [7],PBM binding z-score [8],PBM binding z-score [9],PBM binding z-score [10]
CCTACTGGGCCACGAAAGGTCATCGATTCAGTGA,5.98,5.97,-0.47,0.605,4.31,5.62,0.616,6.08,0.927,4.17
ATCGAAAGGTCGAAGGTGAATATACCCACCCGAA,0.205,2.75,0.488,1.25,2.07,3.5,0.328,5.15,0.699,4.04
CCGACTGGGGCAAAGGTTACCAAACTCAGTACGA,4.42,6.14,-0.923,-0.533,1.38,2.51,-0.494,4.11,0.0196,2.52
ATATGTAGGTTAAGGGTCGTTCAGGTTGGTTCGC,7.55,7.66,3.39,1.59,2.62,3.64,2.22,3.78,2.01,2.33
ACTAGCAGGCCAAGGGTCACCCAAGATTAGTCCG,1.04,4.15,0.826,-0.393,2.65,3.94,-0.00443,5.22,1.35,3.62
CCTACTGGACCAAAGGTCATTGATTCCAATGCTC,3.51,5.62,0.797,0.872,3.81,5.47,3.17,5.95,2.78,4.48
TCGAGTAGGTTACCAATGGGGCACTCAGCTTTCT,3.78,3.08,-0.534,0.223,-0.453,0.0109,-0.848,0.158,-0.688,0.948
CCAGACAGGTGAGAAGGTATCTCAGCCTCGATTA,0.865,0.119,-1.02,-0.0601,0.414,-0.407,0.0596,0.185,0.147,0.303
TCTCGGAGGACACGAAAGATCAGAGCTCGACATC,1.5,0.155,-0.549,-1.75,-1.47,-0.243,-0.552,-0.0104,-0.742,1.17
CGGACTAGGTCAGAACAGGACAGTGAAGGATGAT,6.67,6.53,3.25,1.13,1.57,0.748,0.281,0.846,0.0596,2.68
AGAATGAGGTAATTAAGATCAGGGAATTGCGGTC,2.2,1.37,0.265,-0.0371,-0.649,-0.0568,0.153,0.224,-0.15,0.0669
TCGAGTCGGTTACCAATGGGGCATTCAGCTTTCT,0.844,-0.0532,-0.399,-0.375,-0.537,-0.204,-0.793,-0.238,-0.811,0.0866
CCGACTGGGGCAGAAAGGGTACCATACCATCCGG,0.57,0.77,-0.394,-1.37,-0.287,-0.615,-0.768,-0.429,-0.298,0.605
TCTCGGACGACACGAAGGTCAGAGCTTTCCAGAG,1.39,0.576,-1.3,-0.777,1.07,1.61,-0.245,1.95,0.13,2.8
CAAACTAGGTCAAGAGGTCAGAGTCCGCTTCCCG,8.57,8.53,2.77,1.17,6.51,5.04,0.812,6.67,3.26,5.15
CCTAGTTGGTTAGGAGGTCACACACCGGATATGA,1.46,3.63,0.832,1.05,4.26,4.03,1.84,4.45,1.79,3.42
CGTCCAAGTTCATAGGAGGTCAGTGAAGACAGAT,0.698,1.81,0.494,0.544,3.04,6.14,9.37,4.07,1.68,4.14
TCGAGTCGGTTAGGGGCATTCAGAATGGCGTCGA,0.464,-0.15,-1.37,-1.74,-0.435,0.545,-0.165,0.325,-1.4,0.501
TCGAGTAGGTTATGGGCATTCAGAATGGCGTCGA,1.95,1.36,-0.529,-0.999,0.0273,-0.316,-0.754,-0.148,-0.374,0.453
CCTACTGGGCCACGAAAGGTCATTGATTCAGTGA,5.99,5.95,0.883,-0.339,4.26,5.45,2.06,5.9,1.7,4
GCAGACACGTGAAACGCAGGTAACTCAGGGTGGC,-1.12,-0.582,-0.764,-0.343,-2.11,-0.819,-0.73,-0.666,-0.899,-0.551
ATCTCTAGGTAACAAGTTCAGTAAAAGAGAGGAC,3.06,3.22,1.24,1.1,1.34,1.67,1.66,1.57,1.54,1.78
GCGTGTAGATCAAGGTTAAGAAAGACTAAGCTAA,-0.0954,0.359,-0.293,-0.542,0.178,0.409,0.176,1.16,-0.389,0.791
CTGACTGGGGCAGAAAGGTTACCATACCATCCGG,2.87,3.6,0.376,0.141,1.76,1.12,0.49,1.75,0.326,2.13
